The panel holds about 83,000 compounds, 20% with a hit somewhere; the sample as a whole holds those more often.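 Values shown are percent growth following 48 h exposure of cells in 96-well plates to a single concentration of compound; below 10 was considered active.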 Active and inactive are the calls of the source.
Key:
Assay in all cases: NCI-60 one-dose screen, 48 h (100 = growth as untreated, 0 = no growth, -100 = all killed)
Settings in all cases: 10 µM unless noted
[1] = tested on: SR leukemia
[2] = tested on: RPMI-8226 leukemia
[3] = tested on: OVCAR-8 ovarian
[4] = tested on: OVCAR-5 ovarian
[5] = tested on: OVCAR-4 ovarian
[6] = tested on: SK-OV-3 ovarian
[7] = tested on: IGROV1 ovarian
[8] = tested on: OVCAR-3 ovarian
[9] = tested on: HS 578T breast
[10] = tested on: NCI/ADR-RES ovarian
[11] = tested on: T-47D breast
[12] = tested on: BT-549 breast
[13] = tested on: MDA-MB-435 melanoma
[14] = tested on: SW-620 colon
[15] = tested on: MCF7 breast
[16] = tested on: HCT-116 colon
[17] = tested on: HCC-2998 colon
[18] = tested on: KM12 colon
[19] = tested on: MDA-MB-468 breast

Measured: growth

CC(C)Sc1nc(NCCc2c[nH]c3ccccc23)c(C#N)c(-c2ccccc2)n1
inactive: [3] 38% | [4] 68.7% | [5] 53.6% | [6] 70.2% | [7] 87.8% | [8] 44.4% | [10] 15.1% | [12] 55.1% | [13] 48.1%
active: [1] -17.2% | [2] 7.27% | [9] 8.79% | [11] -9.65% | [14] -11.6% | [15] -22.5% | [16] 0.232% | [17] 4.86% | [18] 6.51% | [19] -4.09%

COc1c(F)ccc(C(=O)Nc2ccc3nc(NC(=O)C4CCCN(S(=O)(=O)c5ccc(Br)s5)C4)sc3c2)c1F (stereo not drawn)
inactive: [1] 44.3% | [2] 46.7% | [3] 94.9% | [4] 105% | [5] 67.9% | [6] 109% | [7] 81.5% | [8] 85.8% | [9] 58.8% | [10] 84.8% | [11] 53.1% | [12] 75.5% | [13] 84.1% | [14] 100% | [15] 53.8% | [16] 65.4% | [17] 98.7% | [18] 75% | [19] 83.7%

CCN(CC)c1ccnc(CNCCSC(c2ccccc2)(c2ccccc2)c2ccc(C)cc2)c1
active: [1] -60.8% | [2] -42% | [3] -90.3% | [4] -70.6% | [5] -21% | [6] -87.4% | [7] -30.9% | [8] -88.4% | [9] -49.3% | [10] -84.3% | [11] -67.8% | [12] -91.9% | [13] -90.6% | [14] -72.2% | [15] -82.4% | [16] -88.2% | [17] -96.4% | [18] -83.9% | [19] -92.3%

Cc1cc(=O)oc2cc(OCCCOc3ccc(/C=C/C(=O)Nc4ccccc4N)cc3)ccc12
active: [2] 0.19% | [6] 7.97% | [8] 5.72% | [11] 9.28% | [12] -59.7% | [15] 4.44%
inactive: [1] 21.4% | [3] 44.2% | [4] 37.5% | [5] 40.9% | [7] 39.4% | [9] 48.3% | [10] 21.3% | [13] 38.3% | [14] 26.8% | [16] 17.2% | [17] 27.3% | [18] 12.6%

Cc1ccccc1[C@H]1C(C(=O)c2ccc(Cl)cc2)C2(N[C@@H]1c1ccccc1)C(=O)Nc1ccccc12 (stereo partly drawn)
active: [1] -17.1% | [2] -24.2% | [3] -67.9% | [4] -46.6% | [5] 8.21% | [6] -3.38% | [7] 5.88% | [8] -58.4% | [9] -28.8% | [10] -68.2% | [11] 4.15% | [12] -66% | [13] -62.2% | [14] 0.765% | [15] -31.7% | [16] -84% | [17] -41.1% | [18] -30.8% | [19] -25.6%

CC(=O)OC[C@@]1(C)C2CC[C@]3(C)C(CC=C4C5CC(C)(C)CC[C@]5(C(=O)Nc5ccc(F)cc5)CC[C@]43C)[C@@]2(C)C[C@@H](OC(C)=O)[C@@H]1OC(C)=O (stereo partly drawn)
active: [19] 5.58%
inactive: [1] 27.8% | [2] 13.5% | [3] 36.4% | [4] 78.7% | [5] 30.3% | [6] 45.1% | [7] 51.9% | [8] 42% | [9] 85.3% | [10] 40.6% | [11] 30.7% | [12] 41.7% | [13] 44.2% | [14] 36.8% | [15] 27.3% | [16] 22.9% | [17] 48.6% | [18] 44.6%

O=C1CCCc2cc(OCC(=O)N3CCCCC3)ccc2N1
inactive: [1] 104% | [2] 101% | [3] 104% | [4] 123% | [5] 103% | [6] 111% | [7] 121% | [8] 110% | [9] 105% | [10] 109% | [11] 108% | [12] 126% | [13] 108% | [14] 106% | [15] 94% | [16] 114% | [17] 122% | [18] 108% | [19] 107%

CCN1C(=O)/C(=N\N=C(/C)c2ccc3c(c2)Nc2ccccc2S3)c2cc(Cl)ccc21
inactive: [1] 60.8% | [2] 48% | [3] 68.1% | [4] 83.7% | [5] 41.6% | [6] 108% | [7] 69.9% | [8] 55.6% | [9] 80% | [10] 68.8% | [11] 34.3% | [12] 48.8% | [13] 29.6% | [14] 85.9% | [15] 17.6% | [16] 48.8% | [17] 102% | [18] 47.3%

O=[N+]([O-])c1ccc(/C=C/c2nc3ccccc3n3c(=S)[nH]nc23)cc1
inactive: [1] 71.6% | [2] 56.5% | [3] 83% | [4] 89.1% | [5] 82.5% | [6] 105% | [7] 78.3% | [8] 69.9% | [9] 75.7% | [10] 85.2% | [11] 67.5% | [12] 59.1% | [13] 82.8% | [14] 87.3% | [15] 51.2% | [16] 70.6% | [17] 93.4% | [18] 79.3% | [19] 66.5%

O=C(COc1ccc(NC(=O)Nc2ccccc2)cc1)N=Nc1c(O)[nH]c2ccc([N+](=O)[O-])cc12
inactive: [1] 19.1% | [2] 53.9% | [4] 61.2% | [6] 56.7% | [7] 22.5% | [10] 113%
active: [3] -30.5% | [5] 7.38% | [8] -76.9% | [9] -8.84% | [11] -43.7% | [12] -42.6% | [13] -18.3% | [14] 4.08% | [15] -2.45% | [16] -55.9% | [17] -47.9% | [18] -62%

Cc1ccccc1[C@H]1C(C(=O)c2ccc(Cl)cc2)C2(N[C@@H]1c1ccccc1)C(=O)Nc1ccc(Br)cc12 (stereo partly drawn)
active: [1] -21.5% | [2] -10.5% | [3] 2.36% | [4] 5.07% | [8] -30.7% | [10] -55.1% | [13] 3.21% | [15] -6.57% | [16] -71.6% | [17] -22.1% | [18] 3.4%
inactive: [5] 14.6% | [6] 33.4% | [7] 13.4% | [9] 10.7% | [11] 22.6% | [12] 13.1% | [14] 13.3%

CC1(C)CC[C@]2(C(=O)Nc3ccc(F)cc3)CC[C@]3(C)C(=CCC4[C@@]5(C)C[C@@H](O)[C@H](O)[C@@](C)(CO)C5CC[C@]43C)C2C1 (stereo partly drawn)
active: [1] 1.68% | [2] 0.573% | [15] 7.64% | [19] 7.26%
inactive: [3] 48.1% | [4] 32.6% | [5] 49.4% | [6] 24.8% | [7] 63.5% | [8] 58% | [9] 45.5% | [10] 43% | [11] 15.5% | [12] 33.2% | [13] 39.9% | [14] 59.4% | [16] 17.2% | [17] 36% | [18] 30.1%

Cc1ccc(C(=O)NN2C(=O)/C(=C/C=C/c3ccc([N+](=O)[O-])o3)SC2=S)cc1
active: [1] 2.44% | [2] -1.56% | [3] -75.9% | [4] -94.9% | [5] -100% | [6] -78.1% | [7] -90.3% | [8] -97.3% | [9] -18.3% | [10] -48.8% | [11] -61.1% | [12] -90% | [13] -66.3% | [14] -69.1% | [15] -49.2% | [16] -77.7% | [17] -90% | [18] -83.2% | [19] -85.7%

CN(C)CCCNC(=O)c1cc(NC(=O)c2cc(NC(=O)c3ccc(C#Cc4ccccc4)cc3)cn2C)cn1C
inactive: [4] 36.8% | [5] 43.6% | [6] 46.5% | [7] 34.3% | [9] 31.7% | [10] 56.6%
active: [1] -46.3% | [2] -49% | [3] -0.647% | [8] -2.81% | [11] -14.9% | [12] -15% | [13] -63.3% | [14] -12.9% | [15] -93.3% | [16] -92.4% | [17] -90.7% | [18] -64%

COC1=C[C@]23CCC(=O)N2CCc2cc4c(cc2[C@@H]3[C@@H]1OC(=O)[C@H](C)O)OCO4
active: [1] -11.9% | [2] -17.9% | [8] -2.32% | [12] 2.51% | [15] -5.57% | [16] 1.88% | [17] -29.9% | [19] -17%
inactive: [3] 29.1% | [4] 46.4% | [5] 13.1% | [6] 23.5% | [7] 20% | [9] 53.9% | [10] 74.6% | [11] 42.4% | [13] 34.6% | [14] 13.6% | [18] 18.9%

OCC1(CCCc2ccccc2)CCCN(c2nccc3ccccc23)C1 (stereo not drawn)
active: [2] 5.11% | [12] -3.12%
inactive: [1] 12.1% | [3] 23.1% | [4] 62.4% | [5] 32.8% | [6] 57.7% | [7] 62.2% | [8] 45.6% | [9] 42% | [10] 11.8% | [11] 28.3% | [13] 41.2% | [14] 39.2% | [15] 12.3% | [16] 14.8% | [17] 60.3% | [18] 29.1%
